Source: PubChem
D3 ag = qHTS of D3 Dopamine Receptor Agonist: qHTS; D(3) dopamine receptor (Homo sapiens), P35462; D3R DiscoveRx beta-arrestin cells, luminescence, 90 min; max activation, %; 0.58% of 410,000 active; AID 652048, 2013; in the data active = max activation above about 30%; note: 0% is about no effect
Target sequence (P35462 whole entry, looked up): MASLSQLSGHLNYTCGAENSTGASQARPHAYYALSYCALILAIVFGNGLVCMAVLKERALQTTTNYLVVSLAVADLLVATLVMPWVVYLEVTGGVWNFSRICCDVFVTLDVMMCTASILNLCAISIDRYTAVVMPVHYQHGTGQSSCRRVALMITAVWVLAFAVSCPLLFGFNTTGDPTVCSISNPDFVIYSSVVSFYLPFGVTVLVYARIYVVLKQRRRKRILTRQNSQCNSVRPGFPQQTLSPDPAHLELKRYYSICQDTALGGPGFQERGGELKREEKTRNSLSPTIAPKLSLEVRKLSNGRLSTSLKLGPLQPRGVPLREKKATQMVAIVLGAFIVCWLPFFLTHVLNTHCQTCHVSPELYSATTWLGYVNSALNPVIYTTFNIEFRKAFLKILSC
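Agonist mode: compounds and dopamine controls were applied to plated cells for 90 min at 37 degrees C after an overnight attachment at 1500 cells/well. Luminescent read-out followed 30 - 60 minutes at room temperature with DiscoveRx detection reagent.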
D3 antag = qHTS of D3 Dopamine Receptor Antagonist: qHTS; D3R cells, DiscoveRx beta-arrestin luminescence, antagonist mode; hits give low values; max response, negative = inhibition, %; 2.5% of 360,000 active; AID 652054, 2013; in the data active = max response below about -50%; inconclusive = no clear call, values can overlap the other calls; note: % is set by controls: 0 for no effect and ±100 for the full control effect
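Cells plated overnight at 1500 cells/well, then exposed to library compounds with dopamine controls for 90 minutes at 37 degrees C. DiscoveRx reagent added for 30–60 minutes at room temperature; luminescence read, quantitative HTS format.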
a7 integrin act = qHTS for Activators of Integrin-Mediated Alleviation for Muscular Dystrophy; AID 624291, 2012; 0.064% of 350,000 active; Potency, µM (highest dose often 38.3 µM), inactives show at the highest dose activation, hits mostly activators; alpha7betagal myoblasts, beta-gal FDG fluorescence, 48 h; active = well fitted activation curve with a large enough effect; inconclusive = small, poorly fitted or top-dose-only effect; inactive = no such curve, though single readings can be large or run the other way;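 note: potency is the fitted concentration of half-maximal effect; 100% = response of the positive control SU9516; nearly all actives have a fitted effect of over 60% in size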
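Alpha7betagal+/- myoblasts (passage 13) were plated 16-24 hr, then exposed to compounds (1:260 dilution of DMSO stock) for 48 hours at 37C. After MPER lysis, β-galactosidase reporter activity was read as FDG fluorescence (ex 480/em 540) after 30 minutes.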
* hit, by the source's call; ? = inconclusive; / = no result given; [ ] = another dose, or the depositor's remark. Compounds with a hit are over-represented: about 2.9% of the library has one in this group of screens.

SMILES	D3 ag	D3 antag	a7 integrin act
O=C(Nc1ccc(F)cc1)C(c1ccccc1)N1CCN(c2cccc(C(F)(F)F)n2)CC1 (centres undefined)	-13	-28	/
O=C(NCCc1ccc(F)cc1)N[C@@H](Cc1ccccc1)C(=O)O	4	6	11µM*
CC(=O)Nc1ccc(NC(=O)c2cccc(Oc3ccccc3)c2)cc1	-16	-51*	0%
Cc1nc(NCCc2ccc(O)cc2)c2nnn(Cc3ccccc3)c2n1	-14	-82*	-13%
O=C(Nc1ccc2nc(SCC(=O)N3CCOCC3)sc2c1)c1ccccc1Cl	0	/	/
COc1cccc(CN2CC(C(=O)N3CCCO3)CCC2=O)c1 (centres undefined)	1	5	17%
Cc1ccc(NC(=O)Cc2csc(-c3ccccc3)n2)cc1F	5	2	0%
Cc1cc(C(=O)C(C)Cl)c(C)n1Cc1ccco1 (centres undefined)	2	5	-44%
Cc1ccc(NS(=O)(=O)c2ccc(C(=O)N3CCCCCC3)cc2)cc1	4	6	-8%
O=C(NCc1ccccc1)C1c2ccccc2OCC(=O)N1CCc1ccccc1 (centres undefined)	1	6	/
CCc1ccc2c(c1)CCCN2C(=O)c1ccccc1C(=O)O	-50	-68*	-27%
Cc1noc(C)c1S(=O)(=O)N1CCCC(C(=O)N2CCC(C)CC2)C1 (centres undefined)	3	5	-1%
CCOC(=O)N1CCN(C(=O)c2ccc(Cn3c(=S)[nH]c4cc5c(cc4c3=O)OCO5)cc2)CC1	85*	15	-61%
Cc1ccc(S(=O)(=O)Nc2ccc(N3CCN(C)CC3)nc2)cc1	-16	-59*	4%
CC1CN(CCCCSc2ccccc2)CC(C)O1 (centres undefined)	-20	-11	1%
CCCN(CCO)Cc1cccc(Cl)c1	-13	12	9%
CCN(CC)CCCOc1ccc(Cl)c(Cl)c1	-18	-29	-55%
Cc1ccc(Cl)c(OCCCCN(C)Cc2ccccc2)c1	-63	-90*	-56%
COc1cccc(NC(=O)CSc2nnc(Cc3cccs3)n2-c2ccc(C)cc2)c1	17	80	-30%[7.66 µM]
O=C(c1ccco1)N1CCN(CCCCOc2cccc3ccccc23)CC1	38*	?	-87%
CCCN1CCC(NC(=O)CCc2nnc(Cc3cc(OC)ccc3OC)o2)CC1	12	20	8%
CC(C)NC(=O)COC(=O)/C=C/c1ccc(F)cc1	-2	8	1%
COc1cccc(N=c2oc3cc(O)ccc3cc2C(=O)NCC2CCCO2)c1 (centres undefined)	31*	14	-5%
O=[N+]([O-])c1ccc(C(O)CN2CCN(c3ccccc3)CC2)cc1 (centres undefined)	34*	2	-31%
Cc1ccc(-n2[nH]c(C)c(/C=N/c3ccccn3)c2=O)cc1	3	15	-8%
SMILES	D3 ag	D3 antag	a7 integrin act
CN1CCN(c2ccc(NS(=O)(=O)c3ccc(Cl)cc3)cn2)CC1	-18	?	-1%
C#CCOCCOCCOCCNc1nc(N2CCN(C(=O)CCCCCCCCCCNC(=O)[C@H](CCCCN)n3cc(CCO)nn3)CC2)nc(N2CCN(C(=O)CCCCCCCCCCNC(=O)[C@H](CCCN=C(N)N)n3cc(C[C@@H](C)CC)nn3)CC2)n1	6	?	0%
CC(=O)c1cccc(NC(=O)CN2CCN(Cc3ccccc3)CC2)c1	-9	-9	3%
COc1cc(/C=C(\C#N)C(=O)c2ccc(O)c(O)c2)cc(I)c1O	40*	0	/
O=C(C1CCCN(Cc2ccccc2F)C1)N1CCc2ccccc2C1 (centres undefined)	-27	-52*	-9%
Fc1ccc(CNCc2ccccc2Cl)cc1	-15	-7	15%
CC(C)=CCN1CCN(C/C(Cl)=C/c2ccccc2)CC1CCO (centres undefined)	-19	-63*	15%
Cc1c(/C=N/Nc2nc3ccccc3[nH]2)c2ccccc2n1C	-17	?	-36%
COc1ccc(OC)c(NC(=O)CN2C(=O)CC(c3ccco3)Sc3ccccc32)c1 (centres undefined)	-5	/	/
O=C(NC(NC(=S)Nc1c(Cl)cccc1Cl)C(Cl)(Cl)Cl)OCc1ccccc1 (centres undefined)	-17	-69*	-41%
CCCC(=O)Nc1ccccc1NC(=O)c1ccc(OCC)cc1	-4	1	11µM*
CN1CCN(Cc2nc(Cc3ccccc3)no2)CC1c1ccccc1 (centres undefined)	-6	3	-23%
COc1ccccc1NC(=O)CSc1nnnn1-c1ccc(C(=O)O)cc1	-5	0	1%
CSc1nc(N2CCN(Cc3ccc4c(c3)OCO4)CC2)c2ccccc2n1	-2	-64*	12%
N#Cc1nc(-c2cccs2)oc1NCCN1CCOCC1	-1	-9	11%
Cc1cc(C)c2oc(-c3cccc(NC(=O)c4ccc(-c5cccc([N+](=O)[O-])c5)o4)c3)nc2c1	1	/	/
COc1ccccc1CNc1nc2ccccc2n1CCN1CCCCC1	-6	?	-16%
CC(=O)n1cc([C@H]2C=C(C(=O)N3CCN(Cc4ccccc4)CC3)O[C@@H](OCCCCO)C2)c2ccccc21	11	0	0%
Cc1sc2ncnc(N3CCC(C(=O)NNC(=O)COc4ccccc4Cl)CC3)c2c1C	30*	48	21%
Cn1c(SCc2ccccc2)nc2ccsc2c1=O	35*	11	-22%
Cc1ccc(OCCCC(=O)NCc2ccco2)cc1	22	-30	1%
O=C(Cc1cccs1)Nc1ccc(-c2nnc(-c3ccccc3)o2)cc1	6	11	4%
Cc1cc(F)ccc1-c1cc(C(=O)NCc2cccs2)[nH]n1	-22	-77*	/
O=C(COc1coc(CN2CCN(c3ccccc3F)CC2)cc1=O)Nc1ccccc1	-1	-8	43%
Cc1ccnc(-n2c(C)cc(C=O)c2C)c1	12	28	-10%
SMILES	D3 ag	D3 antag	a7 integrin act
CCOC(=O)c1c(NC(=O)CSc2cn(CCNC(=O)c3ccc(OC)c(OC)c3)c3ccccc23)sc2c1CCCC2	-1	/	/
CC(C)(C)OC(=O)NCCc1nnc(S(=O)(=O)Cc2ccc(Cl)cc2Cl)o1	-15	-71*	-48%
CCc1ccc(OCC(O)CN2CCC(CN3C(=O)c4cccc5cccc(c45)C3=O)CC2)cc1 (centres undefined)	-22	-12	-11%
Cc1cccc(Cn2cc(C(=O)Nc3ccc(S(N)(=O)=O)cc3)ccc2=O)c1	1	/	/
CNC(=S)N/N=C/c1ccc(C(C)C)cc1	2	-59*	-52%
O=C(Nc1ccccc1F)c1nc(S(=O)(=O)Cc2ccccc2F)ncc1Cl	0	/	/
CC[C@]12c3[nH]c4ccc(OC)cc4c3CCN1C(=O)C(CC(=O)NCCCn1ccnc1)C[C@@H]2C(=O)N1CCN(C(=O)c2ccco2)CC1 (some centres undefined)	28	38	-2%
COc1ccnc(CSC(N)=Nc2ccc(F)cc2)c1	-5	-71*	-25%
Cc1ccc(-n2nc3c(c2NC(=O)c2cccs2)CSC3)cc1	-6	-5	-1%
CN(C)c1cc[n+](CC(=O)Nc2cc(C(F)(F)F)ccc2Cl)cc1	-28	-59*	10%
